The structures appear in SMILES notation. The campaign covered roughly 48,000 compounds. About 13,000 (27%) showed an effect of 50% or more. The list shows a part of the results.

For this assay, the system named is Wolbachia pipientis. Briefly: Anti-Wolbachia Cell-Based Screen. The format is functional. On the set-up: scale not given: in the data most compounds retested in dose-response had high values. The settings on record: 5 µM.
`CCC(=O)c1ccc(OCC(=O)NC(C)c2nnn[nH]2)cc1` (stereo unspecified): the “Percent Effect” value is reported as -5.336%.

On to `CN(C)CCCC(=O)N1C[C@H]2CC[C@@H]1CN(Cc1ccccc1)C2`, for which the “Percent Effect” value is -3.863%.

In the case of `CN(C)C(=O)N1CCN(C(=O)C(c2ccccc2F)N(C)C)CC1` (stereo unspecified), the “Percent Effect” value is on record as 0.4283%. `COc1c(CNC2CCCOc3ccccc32)c(C)nn1C` (stereo unspecified): the “Percent Effect” value amounted to -2.484%.

Regarding `Cn1nnc2c1CCN(C(C(=O)N1CCCCC1)c1ccccc1)C2` (stereo unspecified), the “Percent Effect” value is recorded as 4.107%. In the case of `c1cc(C2CCCN2CC2CC2)n[nH]1` (stereo unspecified) it was 189.2%. With `Cn1cc(CN2CCCC(c3nccnc3-c3cccc(F)c3)C2)cn1` (stereo unspecified) the figure was 135.8%; with `CN1CCC(c2ncc3c(n2)CCN(C(=O)CC2C=CCC2)C3)CC1` (stereo unspecified), -2.125%. Regarding `Cn1cc(C(=O)N2C[C@@H]3COC[C@]3(COCc3cccnc3)C2)cn1`, the “Percent Effect” value turned out to be 5.656%.

With `O=C(c1cccc2c1OCO2)N1CCCC(n2cccn2)C1` (stereo unspecified), the “Percent Effect” value is given as 2.187%. Take `CCCc1nc(CNCC2CCCN2c2cccnn2)no1` (stereo unspecified): the “Percent Effect” value was found to be 124.8%. Consider `CC(C)c1nccc(C2CC(=O)Nc3n[nH]c(C4CCC4)c32)n1` (stereo unspecified), for which the “Percent Effect” value is listed as 111.7%.

In the case of `CC(=O)c1cccc(OCCCC(=O)NC(C#N)CC(C)C)c1` (stereo unspecified), the “Percent Effect” value worked out at -6.212%. Regarding `Cc1ccc(CN(C)C(=O)NCC(C)(C)NS(C)(=O)=O)s1`, the “Percent Effect” value was found to be 4.932%. For `O=C(NC[C@H]1C[C@@H]2CN(C(=O)c3ccno3)C[C@@H]2O1)C1CCC1`, the “Percent Effect” value is listed as 2.338%. With `Cc1cc(C(=O)N2CCCC(C)C2)ccc1NCC(=O)N1CCOCC1` (stereo unspecified), the “Percent Effect” value was 106.6%. As to `Cn1ncc2c(NCCn3cccc3)nc(C3CCCC3)nc21`, the “Percent Effect” value is 12.23%. Regarding `CCc1ccsc1C(=O)N1CCN(CCN2C(=O)CCC2=O)CC1`, the “Percent Effect” value worked out at 117.8%. In the case of `COc1ccccc1OC1CCN(C(=O)c2cccc(O)c2C)CC1` it was 0.8848%; in that of `Cc1nn(C)c(Cl)c1C1CCCN1c1ncnc2sccc12` (stereo unspecified), -14.86%; in that of `O=C(N1CCCO1)[C@@]12CCO[C@@H]1CCN(Cc1ccccc1)C2.O=C(O)C(F)(F)F`, -18.43%. With `Cc1ccc(C(=O)N2CCCS2(=O)=O)cc1Cl` the figure was -5.646%; with `COc1ccccc1OCc1cc(C(=O)N2CCS(=O)(=O)CC2)n[nH]1`, -14.83%; with `O=C(Nc1ccc(N2CCCC2)nc1)N1CCc2ccccc2C1`, 28.26%. As for `COC(=O)[C@@H]1CN(C(=O)NC(C)C)CCN1S(=O)(=O)c1ccccc1`, the “Percent Effect” value is recorded as -0.3484%. In the case of `Cc1noc(C)c1CN(C)CCC(=O)N1CCc2sccc2C1` it was -7.36%; in that of `CC(=O)NC[C@H]1COCc2nc3c(C)cccc3n21`, 4.229%; in that of `COCC(=O)N1CCN(C(=O)c2cccs2)[C@@H](C(=O)OC)C1`, -3.923%. Regarding `CC(Cn1ccnc1)NC(=O)NCCNC(=O)C(C)C` (stereo unspecified), the “Percent Effect” value is recorded as -18.32%. With `Cc1cc(C)n(CC(C)NC(=O)c2cc(CN3CCC(O)CC3)on2)n1` (stereo unspecified) the figure was -12.5%. In the case of `Cc1cc(C)n(C2CN(CC(=O)NC3CCOCC3)C2)n1` it was -6.139%; in that of `Cc1n[nH]c(C(=O)NCc2ccnc(OCC(F)(F)F)c2)c1Br`, -11.41%. Take `COc1ccc(CN2CCC3(CC2)CN(c2ccccn2)CCO3)cc1.O=C(O)C(F)(F)F.O=C(O)C(F)(F)F`: the “Percent Effect” value is reported as -0.9926%. In the case of `Cc1nc(CNC(=O)NC2CCN(c3ncccc3Cl)C2)no1` (stereo unspecified) it was -5.791%; in that of `CC(C)(C)c1ncc(CNc2ccn(CCc3ccncc3)n2)s1`, 6.667%. For `N#Cc1cccc(CN2C[C@@H](F)[C@@H](OCc3nc4ccccc4[nH]3)C2)c1`, the “Percent Effect” value is on record as 3.783%. With `CC(O)c1cn(C2CCN(C(=O)C3(C)CCCCC3)CC2)nn1` (stereo unspecified), the “Percent Effect” value is listed as 29.6%. In the case of `CCN(Cc1cnc(-c2ccccn2)nc1)C1CCS(=O)(=O)C1` (stereo unspecified), the “Percent Effect” value is -5.567%. With `O=C(COc1cc(Cl)cc(Cl)c1)NCc1nncn1C1CC1` the figure was 2.768%; with `CCc1cnc(C)nc1NC(CC)c1cnn(C)c1` (stereo unspecified), -1.737%; with `O=C(c1cncs1)N1CCC(Cc2cnc3[nH]ccc3c2)CC1`, 101.1%. In the case of `COc1cccc(COCC(=O)N2CCCC(N3CCCC3)CC2)c1` (stereo unspecified), the “Percent Effect” value came to -3.543%. With `COCCN1CCC(CNC(=O)c2cc(Cl)c[nH]2)CC1` the figure was 92.15%; with `CC(C)c1nccn1C1CCCN(C(=O)c2cc(C(N)=O)cs2)C1` (stereo unspecified), 117.7%. In the case of `CC(C)c1nc(CN(C)C(=O)CNS(=O)(=O)c2cccs2)no1` it was -26.42%; in that of `CC(C)c1nnc2n1CCN(C(=O)c1cccc(C(F)(F)F)c1)C2`, -7.984%; in that of `COC(=O)C1CCN(CC2(c3ccc(C)cn3)CCNCC2)CC1`, -5.791%. In the case of `Cc1oncc1C(=O)N1CCC2(CCN(Cc3ccccn3)C2=O)C1` (stereo unspecified) it was -15.28%. Regarding `COc1ccc(C(CO)NC(=O)Nc2cccc(F)c2)cc1` (stereo unspecified), the “Percent Effect” value is -21.51%. On to `COc1ccccc1S(=O)(=O)Nc1ccc2c(C(=O)O)c[nH]c2c1`, for which the “Percent Effect” value is -5.607%. In the case of `CC(C)c1nccn1C(C)C(=O)N1CCN(c2cnccn2)CC1` (stereo unspecified) it was 8.025%; in that of `Cc1csc(N2CCN(Cc3ccccn3)CC2)n1`, 105.9%; in that of `CN(C)C(C(=O)N1CCCN(C(=O)C2CCC2)CC1)c1ccccc1F` (stereo unspecified), -11.1%. `COc1ccc(CNC(=O)N2CCCC(Nc3ccccc3)C2)cn1` (stereo unspecified): the “Percent Effect” value turned out to be -13.37%.

On to `CC(C)(C)C(=O)N1CCC2(COCc3cnc(N4CCOCC4)nc32)C1` (stereo unspecified), for which the “Percent Effect” value is reported as -4.302%. Turning to `CC(c1nc(C2CC2)no1)N(C)Cc1ccc2c(c1)OCCO2` (stereo unspecified), the “Percent Effect” value was 0.3167%.

On to `Cn1ccc(C(=O)N2CCC(Cc3cccc4ncccc34)C2)n1` (stereo unspecified), for which the “Percent Effect” value is 142.2%. Take `CC(=O)N(Cc1ncc(C)o1)C1CCN(Cc2sc(C)nc2C)C1` (stereo unspecified): the “Percent Effect” value turned out to be 115.4%. For `Cc1cc(N2CCCN(C(C(=O)O)c3cccc(C)c3F)CC2)ccn1` (stereo unspecified), the “Percent Effect” value is listed as 1.101%. Turning to `Cc1ccc(CNC(=O)N2CCCC(NS(C)(=O)=O)C2)cc1` (stereo unspecified), the “Percent Effect” value came to 112.9%.

`CN(Cc1n[nH]c2c1CCC2)C(=O)c1cc(-c2cccn2C)n[nH]1`: the “Percent Effect” value is recorded as 101.4%.

As to `CNC(=O)c1cccc(NC(=O)Cn2nc(-c3cccs3)oc2=O)c1`, the “Percent Effect” value is -3.203%. Consider `Cc1ccc(CCNC(=O)NC2CCN(CC(F)(F)F)C2=O)cn1` (stereo unspecified), for which the “Percent Effect” value was -2.04%. In the case of `Cc1ccc(-c2nc(CN3CCc4nn(C)c(=O)cc4C3)co2)cc1`, the “Percent Effect” value is recorded as -7.957%. In the case of `COc1ncc(C2(O)CCN(Cc3ccc(F)c(F)c3)CC2)c(OC)n1.Cl` it was 122.5%. As for `O=C(NCCn1cccn1)Nc1cc(C(=O)N2CCOCC2)ccc1Cl`, the “Percent Effect” value is on record as -1.545%. With `COc1ccc(-c2noc(Cn3cnc(C)c3)n2)c(OC)c1OC` the figure was 10.58%; with `CN(CCOc1cccc(CNS(C)(=O)=O)c1)C1CCOCC1`, -5.968%; with `CNC(=O)c1cc2c(nc1NC(C)C)CCN(C(=O)NC(C)C)CC2`, -1.585%. `COc1ccc(Cn2c(C3CCNCC3)cc3cccnc32)cc1.Cl`: the “Percent Effect” value worked out at 109.4%.

As to `O=C(NCC1CCCN(C(=O)NCCc2ccccc2)C1)c1ccco1` (stereo unspecified), the “Percent Effect” value is reported as -12.18%. With `O=C(c1ccccc1F)N1CCN(c2ccc(-n3cccc3)nn2)CC1`, the “Percent Effect” value came to -6.21%.

As to `CC(C)C(=O)N1CCC(NC2CCSCC2)C1` (stereo unspecified), the “Percent Effect” value was -5.859%.

With `CCOc1cccc(COC(=O)c2ccc(F)cn2)n1`, the “Percent Effect” value came to -9.322%. With `Cc1ccc(C(=O)OC(C)Cn2cccn2)c(=O)[nH]1` (stereo unspecified) the figure was -0.638%. In the case of `CCC(CO)N(Cc1ccccn1)C(=O)c1ccc(C)c(Cl)c1` (stereo unspecified) it was -8.3%; in that of `COCC1CN(C(=O)c2ccco2)Cc2nccn2C1` (stereo unspecified), 4.87%. With `CN(C)C(C(=O)N1CCCC1)c1ccccc1F` (stereo unspecified) the figure was 1.504%; with `CO[C@H]1CN(C(=O)c2ccc(-c3ccccc3)[nH]2)CC[C@H]1N`, 104.8%; with `CCOc1ccccc1CSc1nnc(CC2CCS(=O)(=O)C2)n1C` (stereo unspecified), 3.399%. On to `Cc1cc(CN2CCCC2c2noc(C(C)C)n2)on1` (stereo unspecified), for which the “Percent Effect” value was 98.26%. Consider `Cc1cc(N2CCCC2c2nnc3n2CCCCC3)nc(C)n1` (stereo unspecified), for which the “Percent Effect” value was found to be 112.6%. Take `CCC1CN(C(=O)c2cc(CN(C)CCc3ccccc3)on2)CCO1` (stereo unspecified): the “Percent Effect” value is reported as -31.04%. In the case of `O=C(CC1CCN(CCN2CCCCC2)CC1)N1CCOCC1`, the “Percent Effect” value is -17.01%. With `CS(=O)(=O)c1ccc(-c2nc(C(=O)N3CCCC3)n3ccccc23)cc1` the figure was 91.51%.

In the case of `CC(C)c1cc(C(=O)N2CCOCC2CC(=O)c2ccco2)nn1C` (stereo unspecified), the “Percent Effect” value came out at 128.9%. As to `CC(C)[C@@H]1CN(S(=O)(=O)Cc2ccccc2)C[C@H]1C(=O)O`, the “Percent Effect” value worked out at 3.081%. Regarding `O=C(NCC1CCCCO1)c1ccc(-c2ccco2)[nH]c1=O` (stereo unspecified), the “Percent Effect” value came to 3.575%. In the case of `CCN1CCOC(CNCc2cnc(C(C)(C)C)s2)C1` (stereo unspecified) it was 96.59%; in that of `CCS(=O)(=O)N1CCc2ccc(NC(=O)Nc3ccccc3C)cc21`, 122.8%. In the case of `COc1ccc(CCNc2cc(-c3nc(C)no3)ccn2)cc1OC`, the “Percent Effect” value is listed as -4.716%. For the compound `CC(C)c1noc(CN2CCCC2c2noc(C(C)C)n2)n1` (stereo unspecified), the “Percent Effect” value came out at 108.9%. In the case of `CC(C)c1cc(NCc2csc(N(C)C)n2)nc(N)n1` it was -34.84%. In the case of `COc1ccccc1CN1CC[C@]2(C[C@@H](OCC(=O)N(C)C)CO2)C1.O=C(O)C(F)(F)F` it was -8.079%; in that of `CC1(C)CNC(=O)c2nc(CCN3CCC(O)CC3)[nH]c2C1`, -46.57%. In the case of `O=C(O)C(F)(F)F.O=C(O)C(F)(F)F.O=C(O)CN1CCC(F)(F)C2(CCN(c3ccccc3)C2)C1` (stereo unspecified), the “Percent Effect” value is -5.23%. For the compound `CN(CC1=CCCN(Cc2cccc(C#N)c2)C1)C(=O)c1ccco1`, the “Percent Effect” value is listed as 6.358%. In the case of `CC(C)C(=O)NCCNC(=O)C(C)OCC(F)(F)F` (stereo unspecified) it was 2.033%; in that of `CCc1n[nH]c(C2CN(C(=O)c3cscn3)CCO2)n1` (stereo unspecified), 131.5%. With `CSCc1cc(F)ccc1CNCc1cccnc1` the figure was 101.5%. As to `Cc1ccc(CNC(C)(C)c2noc(C(C)(C)C)n2)o1`, the “Percent Effect” value came out at 107.5%. In the case of `O=C(Cc1ccccn1)N1CCN(C(=O)CC2CCCC2)CC1` it was 111.6%; in that of `COc1ccc([C@@H]2CN(c3cc(OC)nc(N)n3)C[C@H]2N(C)C)cc1`, -18.13%; in that of `CCN1CCN(S(=O)(=O)N2CCC(OC)CC2)[C@H]2CS(=O)(=O)C[C@H]21`, -12.77%. With `Cl.Cl.O=C(CN1CCN(CC(O)C2CC2)CC1)NCc1ccc(F)cc1` (stereo unspecified) the figure was 3.1%; with `c1nc(CCNc2nc(C3CC3)nc3c2CCNCC3)c[nH]1`, 9.275%.

The values above are taken from ChEMBL document CHEMBL3988442, “University of Dundee, Small-Polar-MMV Screening Library” (2021).
